Lassa entry inh: blocks Lassa virus binding to or entry into cells. AID 540256. Lassa virus pseudotype entry inhibition, cell reporter. actives 1.2% (n = 300,000). Potency, µM (doses to about 37.9 µM), for inactives: at the highest dose activity change, negative = inhibition, actives largely listed as inhibitors; calls by dose curve; tested in HEK293 cells; note: potency is the fitted concentration of half-maximal effect; nearly all actives have a fitted effect of over 50% in size
MARV entry inh: inhibitors of Marburg virus binding or cell entry. Potency, µM (titrated, usually from 37.8 µM), for the others: top-dose activity change, negative = inhibition, usual class: inhibitors. actives 1.8% (n = 300,000). Marburg virus pseudotyped entry inhibition, cell reporter; calls by dose curve; tested in HEK293 cells; note: potency is the fitted concentration of half-maximal effect
HCV inh: HCV inhibition. Huh7.5.1 HCVcc-Cre infection, luciferase reporter, 44 h. Potency, µM (top dose mostly 41.8 µM), for inactives: at the top dose activity change, negative = inhibition, actives largely listed as inhibitors. actives 3.4% (n = 340,000). AID 651820; note: potency is the fitted concentration of half-maximal effect
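After 44 h co-culture of compound, cells and HCVcc-Cre (~0.5 moi), substrate is added for 15 min at room temperature and luciferase measured over 15 sec. Cells were seeded at 1,000/well and pre-cultured 4 h.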
Pf growth 48h: P. falciparum growth inhibition at 48 hours (one generation) | P. falciparum luciferase growth in erythrocytes, 48 h | Potency, µM (titrated, usually from 28.7 µM), for the others: at the top dose activity change, negative = inhibition, hits mostly inhibitors | actives 5.9% (n = 310,000); note: potency is the fitted concentration of half-maximal effect
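First compound was added to culture medium, then infected red cells at 0.1% parasitemia and 2% hematocrit (final). After incubation at 37 C under 5% CO2, luciferase detection reagent was dispensed and light output recorded.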
HCMV antiviral: human cytomegalovirus inhibition; HFF cells, HCMV-luciferase reporter, 72 h; stronger effect = lower value; activity change, negative = inhibition, % at 57.5 µM; actives 4.5% (n = 410,000); AID 1259415; in the data active = activity change below about -60%; inconclusive = no clear call, values can overlap the other calls; inactive = above about -39%
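Luciferase read-out from HCMV-luciferase-infected HFFs (MOI 1 PFU/cell) 72 h post infection at 37C; compounds added after 16 h cell attachment; activity normalized between buffer-only basal and Salinomycin (10uM) inhibitor controls.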
Pf growth 96h: P. falciparum growth inhibition at 96 hour, primary screen for plastid delayed-death inhibitors | P. falciparum luciferase reporter growth, 96 h | Potency, µM (titrated, usually from 28.7 µM), for the others: at the top dose activity change, negative = inhibition, most hits filed as inhibitors | actives 6.9% (n = 320,000) | AID 504834; note: potency is the fitted concentration of half-maximal effect
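Two-generation exposure (96 h) targets delayed-death phenotype. Reporter parasites carrying integrated firefly luciferase, in red cells at 2% hematocrit and 0.05% parasitemia final, kept at 37 C, 5% CO2; luminescence loss indicates inhibition.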
Active calls of the source: *; u = inconclusive; x = no result given; [ ] = another dose, or the depositor's remark. Most compounds without a hit are left out; they make up all but 14% or so of the library. Unless noted, calls come from the whole dose curve; as a rule, active = well fitted inhibition curve with a large enough effect; inconclusive = small, poorly fitted or top-dose-only effect, or another doubt; inactive = no such curve, though single readings can be large or run the other way. % is set by controls: 0 for no effect and ±100 for the full control effect.

SMILES | Lassa entry inh | MARV entry inh | HCV inh | Pf growth 48h | HCMV antiviral | Pf growth 96h
CCN(CC)C(=O)Cn1cc(SCC(=O)NC)c2ccccc21 | 18.1% | 11.1%[46.1 µM] | 2.6% | 13.7% | u | 11.7µM*
CN1CCN(c2nc(N3CCN(CCO)CC3)nc3ccccc23)CC1 | u | u | u | -0.6% | -18.4 | u
Cc1ccc2nc(-c3sc4nc(C)cc(C)c4c3N)[nH]c2c1 | 12.6µM* | u | 19.3% | 53.2% | 249.4 | -65.7%
CC1Cc2cc(S(=O)(=O)N3CCC(C(=O)Nc4ccccn4)CC3)ccc2N1C(=O)C1CCC1 (stereo not drawn) | u | u | 7.94µM* | u | -72.8* | u
COC(=O)C1CCN(c2ccc(Cl)nn2)CC1 | 23.3%[46.1 µM] | 15.7%[46.1 µM] | 2.5% | 1.47µM* | -24.7 | u
COc1cccc(NC(=O)CSc2cc(C)[nH]c(=O)n2)c1 | 5.1%[46.1 µM] | x | x | x | -1.2 | x
COc1ccc(CNC(=O)c2cc(S(=O)(=O)N3CCCCC3)ccc2Cl)cc1OC | -25.5% | u | 11.2µM* | x | -64.2* | x
CCOc1ccc(S(=O)(=O)N2CCCCC2)cc1NC(=O)Cc1cccc(C(F)(F)F)c1 | x | x | u | u | 6.0 | 9.28µM*
CNC(=S)NC1CC2CCCC(C1)N2Cc1ccc(C)cc1 (stereo not drawn) | 14.6% | 4.61µM* | u | u | -3.8 | 2.3%
CCCNC(=O)OC[C@H]1O[C@H](CCON=C2C[C@@H](O)[C@@H](O)[C@@H]3[C@H]4C(=O)N(CC)C(=O)[C@@H]4CC[C@H]23)C=C[C@H]1Oc1ccc(OC)cc1 | x | 0.3%[14.2 µM] | x | x | x | x
COc1ccc(NC(=O)Cn2c(=O)n(CCCCCC(=O)NCc3ccc4c(c3)OCO4)c(=O)c3sccc32)cc1Cl | 21.9%[46.1 µM] | -7.3%[46.1 µM] | x | x | -12.2 | x
CC(=O)c1cnc2nc(SCc3ccc(C)cc3)nn2c1C | u | u | -10.7% | 27.5% | -21.1 | 13.1µM*
COc1ccccc1N1CCN(C2CCN(C3CCC(c4ccccc4)CC3)CC2)CC1 (stereo not drawn) | x | x | x | u | x | 14.5%
CC(C)=N/N=c1\scc(C)n1Cc1ccco1 | -1.9% | 5.0%[46.1 µM] | 3.1% | 9.6% | 45.1 | -0.8%
O=C(Nc1ccc2ccccc2c1)C(c1ccccc1)C1CCCC1 (stereo not drawn) | 2.59µM* | u | u | 8.28µM* | u | 2.08µM*
C=CCOC(=O)C1=C[C@H](c2csc3ccccc23)C[C@H](OCc2ccc(CO)cc2)O1 | x | x | -29.1% | x | 31.3 | x
CC1CCN(C(=O)CSc2nc(-c3ccccc3)no2)CC1 | 5.8%[46.1 µM] | x | x | x | 5.5 | x
CC1Cc2cc(S(=O)(=O)N3CCC(C(=O)N(C)Cc4ccccc4)CC3)ccc2N1C(=O)C1CC1 (stereo not drawn) | x | x | 5.62µM* | 13.1µM* | -24.8 | 10.4µM*
COc1ccc(-c2nc(SCC(=O)NCc3nc4ccccc4n3C)n3[nH]c(=O)cc3n2)cc1 | -14.8%[46.1 µM] | x | x | x | 21.3 | x
COCCn1c(C)cc(C(=O)CSc2nncn2-c2ccccc2)c1C | -18.4% | 15.3% | 2.3% | -6.0% | 7.0 | 0.0%
COC(=O)C1=C(c2ccc(OCc3ccccc3)cc2)C[C@@H]2CC[C@H]1N2C(=O)NCc1ccc(F)cc1 | x | x | x | x | -38.8 | x
CCCN(CC(=O)Nc1ccccc1OC)C(=O)c1ccc2c(c1)NC(=O)C(C)S2 (stereo not drawn) | x | x | -9.6% | 10.4µM* | -16.4 | u
CSCCC(NC(=O)c1ccccc1Br)C(=O)NCC1CCCCC1 (stereo not drawn) | -2.5%[46.1 µM] | 12.9%[46.1 µM] | 6.2% | -7.9% | -27.0 | -22.2%
Cc1cc(C)c(S(=O)(=O)NCC(c2ccco2)N2CCc3ccccc3C2)c(C)c1 (stereo not drawn) | u | 13.9% | 1.5% | 9.28µM* | -4.6 | u
COc1ccc(-c2nn(-c3ccccc3)cc2/C=C/C(=O)N2CCN(c3ccccn3)CC2)cc1 | u | u | u | u | -33.7 | 10.4µM*
OCCCN1CCN(CCOc2ccccc2-c2ccccc2)CC1 | 8.2% | 4.9% | -25.7% | u | -17.1 | 10.4µM*
COc1ccccc1-c1c(C)oc2c(CN3CCN(C)CC3)c(O)ccc2c1=O | 5.1% | 2.7% | 2.6% | -18.4% | 25.2 | -17.3%
CC(=O)N1CCOc2ccc(S(=O)(=O)NCC3CCC(C(=O)NCCC(C)C)CC3)cc21 (stereo not drawn) | -8.5%[46.1 µM] | 27.0%[46.1 µM] | -27.5% | u | u | u
O=C(NCc1ccc(F)cc1)c1cc(S(=O)(=O)N2CCCCC2)ccc1Cl | x | x | -0.1% | -0.1% | -101.8* | 36.0%
